TDP1 cell noCPT – qHTS for Inhibitors of human tyrosyl-DNA phosphodiesterase 1 (TDP1): qHTS in cells in absence of CPT; Potency, µM (titrated, usually from 46.2 µM), usual class: inhibitors; DT40 Tdp1-/- hTDP1 cells, no CPT, ATP luminescence, 48 h; hit rate 15% among 420,000; note: nearly all actives have a fitted effect of over 55% in size
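Chicken DT40 Tdp1-/- cells stably complemented with human TDP1 were seeded at 400 cells/well with DMSO in place of 20 nM camptothecin. After compound pinning, cells grew at least 48 hr at 37 °C; viability read by CellTiter-Glo luminescence.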
KB-3-1 cytotox – kills parental KB-3-1 adenocarcinoma cells; KB-3-1 viability, CellTiter-Glo ATP luminescence, 72 h; Potency, µM (top dose mostly 46.1 µM), most hits filed as cytotoxic; hit rate 1.4% among 400,000; AID 1347075; note: nearly all actives have a fitted effect of over 60% in size
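Multi-concentration cytotoxicity screen in KB-3-1 cells grown in DMEM lacking phenol red with 10% FBS. After 72 h at 37 °C with compound, ATP-dependent luminescence was recorded.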
KB-V1 MDR tox – kills drug-selected multidrug resistant KB-V1 cells; KB-V1 MDR cells viability, CellTiter-Glo, 72 h; Potency, µM (titrated, usually from 46.1 µM), hits mostly cytotoxic; hit rate 3.4% among 400,000; AID 1347076; note: nearly all actives have a fitted effect of over 60% in size
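Luminescent ATP read-out (CellTiter-Glo, 10 min) measures survival of drug-selected KB-V1 MDR cells after 72 h, 37 degrees C compound exposure. Medium: phenol-red-free DMEM, 10% FBS. Values from fitted concentration-response curves.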
DT40 TDP1 CPT – growth inhibition of DT40 Tdp1-/-;hTDP1 cells with camptothecin (screen for TDP1 inhibitors); chicken DT40 Tdp1-/-;hTDP1 cells + 20 nM CPT, ATP luminescence, 48 h; hit rate 12% among 420,000; Potency, µM (top dose mostly 46.2 µM), usual class: inhibitors; note: nearly all actives have a fitted effect of over 55% in size
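Chicken DT40 Tdp1-/- cells complemented with human TDP1, 400 cells/well, exposed to compounds plus 20 nM camptothecin for at least 48 h at 37 C; viability read as ATP content by CellTiter-Glo luminescence.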
HT1080-NT tox – kills 2HG-producing HT-1080-NT fibrosarcoma cells | HT-1080-NT fibrosarcoma viability, CellTiter-Glo ATP luminescence, 48 h | Potency, µM (top dose mostly 46.1 µM), most hits filed as cytotoxic | hit rate 1.6% among 360,000;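 note: NT is the 2HG producing partner of a matched IDH1 knockdown line; nearly all actives have a fitted effect of over 55% in size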
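HT-1080-NT fibrosarcoma cells (2HG-overproducing), 750 cells/well in RPMI with 5% FBS, dosed after 2 h and incubated 48 h at 37C. CellTiter-Glo luminescence normalized to DMSO and no-cell wells; concentration-response curves fitted and classed.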
HT1080 IDH1KD tx – HT-1080 IDH1 knockdown cell toxicity (counter line); HT-1080 IDH1 knockdown viability, ATP luminescence, 48 h; Potency, µM (top dose mostly 46.1 µM), hits mostly cytotoxic; hit rate 2% among 360,000
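IDH1KD HT-1080 cells, 750/well, RPMI + 5% FBS; compound pinned after 2 h settling; 48 h, 37 °C; CellTiter-Glo luminescence; % activity normalised to DMSO and no-cell wells; curves fitted, classed by r2 and efficacy.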
Hits are given with their value; – = inactive; ? = inconclusive; · = no result given. Sampled rows, rich in hits. Any-hit rate of the full collection: about 19%. Calls come from the whole dose curve; as a rule, active = well fitted curve in the direction sought with a large enough effect; inconclusive = small, poorly fitted or top-dose-only effect, or another doubt; inactive = no such curve, though single readings can be large; an effect the other way counts as inactive or inconclusive.

SMILES	TDP1 cell noCPT	KB-3-1 cytotox	KB-V1 MDR tox	DT40 TDP1 CPT	HT1080-NT tox	HT1080 IDH1KD tx
Cn1c(=O)n(CCCOc2ccc(Cl)cc2)c2ccccc21	18µM	–	–	15µM	–	–
COc1ccc(NC(=O)c2c(NC(=O)c3cccc(C)c3)sc3c2CCCC3)cc1	–	–	?	–	·	·
Cc1ccc(C)c(-c2nnc(NC(=O)Cc3ccc(F)cc3)o2)c1	10µM	?	?	12µM	–	–
O=C(c1ccncc1)c1ccc(N2CCN(C3CC(=O)N(Cc4cccs4)C3=O)CC2)cc1 (stereo unspecified)	23.1µM	?	–	16.4µM	11.6µM	–
Cc1cccn2c(=O)c(C(=O)NCc3ccccc3Cl)c(O)nc12	23µM	–	–	16µM	·	·
Cc1oc2ncnc(N3CCOCC3)c2c1C(=O)Nc1ccc(Br)cc1F	–	–	–	–	·	·
CC(C)CNC(=O)/C=C/C=C/c1ccc2c(c1)OCO2	?	–	–	–	–	–
CCCCCCCCCCCCCCCC[n+]1ccc(/C=C/c2c[nH]c3ccccc23)cc1	0.71µM	12µM	?	0.89µM	·	·
O=[N+]([O-])c1ccc(C2CC(c3ccccc3)=Nc3ccccc3S2)cc1 (stereo unspecified)	20.6µM	–	–	?	–	–
CCC1=C(c2ccc(C)cc2)S(=O)(=O)N=C1N1CCC(C(=O)Nc2ccccc2C(=O)OC)CC1	18µM	–	?	?	·	·
O=C(Nc1ccc(Cl)cc1)OCCN1CCOCC1	–	–	–	–	–	–
C=CCN=C1S/C(=C/c2cccc([N+](=O)[O-])c2)C(=O)N1CC=C	?	?	–	?	?	?
COc1ccccc1CNC(=O)C(=O)NCC(c1cccnc1)N1CCN(c2ccccc2)CC1 (stereo unspecified)	?	–	–	?	·	·
COc1ccc2[nH]cc(CCN=C(NC(=O)c3ccccc3OC)Nc3nc(C)cc(C)n3)c2c1	·	–	?	·	·	·
Cc1sc2ncnc(NCC(O)c3ccccc3)c2c1C (stereo unspecified)	4.6µM	–	?	7.3µM	–	–
O=C(c1ccc(F)cc1Cl)N(c1ccccn1)C1CCCCC1	15µM	–	?	18µM	–	–
CCCNC(=O)NC(=O)CSc1nc2ccccc2n1CC(C)C	?	–	?	?	–	–
O=C(Cc1ccccc1)NCc1cccnc1	–	–	–	–	–	–
CCOCCCn1c(=NC(=O)c2cccs2)c(C#N)cc2c(=O)n3ccccc3nc21	–	–	–	–	–	–
CCN(CC(=O)Nc1ccccc1C(=O)OC)S(=O)(=O)c1ccccc1	?	–	–	23µM	–	–
CCCCCCCCN1C(=O)[C@H](CC(=O)N2CCN(C(=O)OCC)CC2)C[C@@]2(C(=O)OCC)CCCC=C12	?	–	?	16µM	?	?
COc1cc(C(=O)N/N=C(\Cc2ncc[nH]2)c2ccccc2)cc(OC)c1OC	5.2µM	?	?	2.1µM	9.2µM	4.6µM
CCOC(=O)c1ccccc1Nc1cn(C(C)=O)c2ccccc12	4.61µM	5.8µM	–	3.66µM	?	?
CC(C)(CO)CNc1ccn2nccc2n1	?	?	–	13µM	–	–
COCCn1nnnc1CN1CCN(C(=O)c2ccco2)CC1	–	–	–	–	–	–
SMILES	TDP1 cell noCPT	KB-3-1 cytotox	KB-V1 MDR tox	DT40 TDP1 CPT	HT1080-NT tox	HT1080 IDH1KD tx
CCOC(=O)c1c(C)oc2nc(C)nc(N3CCN(c4cccc(C)c4C)CC3)c12	18µM	–	–	21µM	·	·
O=[N+]([O-])c1cc(S(=O)(=O)N2CCCCCC2)ccc1Cl	8.2µM	–	–	?	23µM	?
CSc1cccc(NC(=S)N(Cc2ccc(C)cc2)Cc2cccnc2)c1	20.6µM	–	?	?	–	–
CC1CN(S(=O)(=O)c2cccc(C(=O)NCCC3=CCCCC3)c2)CC(C)O1 (stereo unspecified)	21µM	–	–	12µM	–	–
Cc1ccccc1OCC(O)COc1ccccc1C	21µM	–	–	?	?	–
CC1CCN(S(=O)(=O)c2cccc(C(=O)Nc3nncs3)c2)CC1	–	–	?	–	–	–
COc1ccccc1CNC(=O)CC(c1ccc(C)cc1)N1Cc2ccccc2C1=O (stereo unspecified)	?	–	–	?	·	·
O=C(OCc1ccccc1)N1CCC2CC1c1cc(N3CCN(C(=S)NCCc4ccccc4)CC3)ccc12 (stereo unspecified)	?	–	?	?	–	–
CCOC(=O)c1c(NC(=O)COC(=O)c2cc(OC)c(OC)cc2[N+](=O)[O-])sc(C)c1CC	14.6µM	–	–	?	–	–
CCCN(C)C[C@@H]1Oc2ncc(Br)cc2C(=O)N([C@@H](C)CO)C[C@H]1C	–	–	–	–	–	–
CCOC(=O)c1c(C)[nH]c(C)c1C(=O)CSc1nnnn1-c1ccccc1	?	–	?	–	–	–
COc1ccc(Cc2nc3ccccc3n2CC(=O)N/N=C/c2ccc(O)cc2)cc1OC	–	–	–	–	–	–
CCc1c(C)nc2ncnn2c1N1CCC(C(=O)NCc2cccs2)CC1	?	–	–	23.1µM	–	–
CCOc1ccc(CC(=O)NCCc2csc(-c3ccc(C)cc3)n2)cc1	21µM	·	·	?	·	·
Cc1cc(S(=O)(=O)NCC(c2ccc(F)cc2)N2CCN(C)CC2)ccc1F (stereo unspecified)	?	–	–	?	?	–
Cc1cc(C)c2nc(NC(=O)c3ccc(S(=O)(=O)N4CCC(C)CC4)cc3)sc2c1	–	–	–	–	·	·
COc1ccc(S(=O)(=O)N2CCC(C(=O)N3CCN(c4ccccc4OC)CC3)CC2)cc1	?	–	–	?	–	–
CCOC(=O)CCCCCC(=O)Nc1ccc2c(c1)C(=O)N([C@@H](C)CO)C[C@H](C)[C@H](CN(C)C(=O)NC(C)C)OCCCC[C@H](C)O2	–	–	–	–	–	–
CC(=O)Nc1nc(NC(=O)/C=C/c2ccccc2)n(-c2ccccc2)n1	8.2µM	?	–	12µM	–	?
COc1ccc(-c2nc3ccc(Cl)cn3c2Cc2ccc(C)cc2)cc1OC	?	–	–	?	?	?
CC(=O)N1N=C(c2ccc(Cl)cc2)CC1c1ccc([N+](=O)[O-])cc1 (stereo unspecified)	?	–	–	?	–	–

Screening results as filed in PubChem BioAssay.
